Bioassay records deposited in PubChem BioAssay by Sanford-Burnham Center for Chemical Genomics.
CendR NRP1 mod = modulators of CendR peptide binding to human neuropilin-1 | O14786 | FAM-RPARPAR peptide binding to NRP-1, fluorescence polarization | inhibition, % at 25 µM | 360,000 tested, 0.85% active | AID 602438;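 active means inhibition or corrected inhibition above about 18%, plus a signal ratio from 0.5 to 1.5, limit read from the data, passing the limit was not always enough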
PABP1 MLLE inh = inhibitors of microRNA-mediated deadenylation, human PABP1 MLLE binding; 360,000 tested, 0.36% active; inhibition, % at 20 µM; GST-MLLE / FITC-PAM2 fluorescence polarization; P11940; in the data active means inhibition above about 35%, passing the limit was not always enough;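 further: plate controls were DMSO wells with GST-MLLE for no effect and wells lacking GST-MLLE protein for full effect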
eIF4H FP inh = inhibitors of RNA binding by human eIF4H. eIF4H fluorescence polarization binding assay. inhibition, % at 35 µM. 290,000 tested, 0.94% active. AID 2012;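 further: calls also rest on retests at 20 µM and on dose response follow-up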
PABP polyA inh = PABP-poly(A) binding inhibition. 290,000 tested, 1% active. PABP-poly(A) RNA binding, fluorescence polarization. inhibition, % at 35 µM. AID 2014. P11940;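 further: calls also rest on retests at 20 µM and on dose response follow-up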
Starred values were filed as active, the others as inactive; u = inconclusive; x = not tested or not shown; + = active, no number. Shown are actives, neighbours in structure and some others; about 2.1% of the full set was active somewhere. Unless noted, how the calls were made is not given here.

SMILES | CendR NRP1 mod | PABP1 MLLE inh | eIF4H FP inh | PABP polyA inh
CCN1CCN(c2cc(N3CCN(C(=O)c4ccco4)CC3)c3c4c(onc24)-c2ccccc2C3=O)CC1 | -82 | 23 | 94* | 122*
Cc1cc(C)nc(Nc2nc(=O)c3ccccc3s2)n1 | 21* | 38* | 7 | 4
CC(=O)NC(CC(=O)NC1CCCCCC1)c1ccccc1 (stereo not drawn) | -4 | -92 | 4 | 8
C/C(=N\Nc1ccc(C(=O)O)cc1)c1ccc2c(c1)Nc1ccccc1S2 | -34 | 7 | 84* | 63*
O=C(OCc1ccccc1)c1cnc(Cl)c(Cl)c1 | 19 | -11 | 6 | 2
NC(=O)CSc1nnc(NC(=O)c2ccc(S(=O)(=O)N3CCCCC3)cc2)s1 | 7 | -63 | x | x
Cc1noc(C)c1S(=O)(=O)N(C)C[C@@H]1OCc2cnnn2CCCC(=O)N([C@@H](C)CO)C[C@H]1C | 0 | 4 | x | x
O=C(Cc1cccs1)NNC(=O)c1ccc(F)cc1 | 20 | -9 | u | 55*
COc1ccccc1NC(=S)NNC(=O)c1ccccc1Br | 21* | 4 | 5 | 0
O=C(COC(=O)c1cccs1)NCc1ccco1 | -6 | -10 | 28 | 35
Cc1nnc(NC(=O)CSc2ccc(-c3ccco3)nn2)s1 | -14 | 37 | 105 | -12
CCO[C@@H]1c2c(ccc3ccc(=O)oc23)OC(C)(C)[C@H]1O | 0 | 4 | x | x
CCCCn1c(=O)c(CCC(=O)OCC(=O)NC(=O)NCCOC)nc2ccccc21 | 10 | -2 | -4 | 4
CC(Sc1ncccn1)C(=O)NC1(C#N)CCCCC1 (stereo not drawn) | 26* | 13 | x | x
C/C(=N\NC(=O)c1ccc(NS(=O)(=O)c2cccs2)cc1)c1cccs1 | -2 | -3 | + | 81*
CC(C)(C)n1nc(-c2ccc(F)cc2)c2c(N)ncnc21 | 67* | -5 | -2 | -4
CC(=O)Nc1cccc(NC(=O)c2cc(-c3ccccn3)nc3ccc(Cl)cc23)c1 | -4 | -3 | 52 | 26*
Cc1cccc(C(CC(=O)NCCc2ccccc2)c2ccccc2)c1O (stereo not drawn) | 21* | -4 | -8 | -6
CCc1ccc(OCC(=O)Nc2cccc3c2CCCC3)cc1 | -1 | 4 | u | 51*
CC1CCc2cc(F)ccc2N1C(=O)CCC(=O)O (stereo not drawn) | 25* | -4 | -11 | 6
O=C(CSc1n[nH]c(-c2ccccc2)n1)NC(=O)NCc1ccco1 | -27 | -18 | 47* | 60
Clc1ccc(C2=CC(c3ccco3)n3ncnc3N2)cc1 (stereo not drawn) | 111 | 160 | u | 79*
COc1ccc(S(=O)(=O)N2CCCN(CC(=O)Nc3ccc(NC(C)=O)cc3)CC2)cc1 | 39* | -16 | 1 | -3
CCNS(=O)(=O)c1ccc(CCC(=O)O)cc1 | 26* | -8 | -7 | -15
O=C(NCCc1ccc(O)cc1)c1ccc(Cl)cc1 | 24* | 12 | 3 | 9
SMILES | CendR NRP1 mod | PABP1 MLLE inh | eIF4H FP inh | PABP polyA inh
COc1ccc(CN2C(=O)Cc3c2nc(N)c2c(N)nc(N4CCCCC4)c(C#N)c32)cc1 | x | x | u | -10
CCOc1cc(/C=C2\C(=O)N(CCC#N)N=C2C)ccc1OCC(N)=O | 10 | 6 | -9 | -11
N#CC(c1ccc([N+](=O)[O-])cc1)C(CC(=O)c1ccccc1)c1ccccc1 (stereo not drawn) | 28* | 0 | x | x
CC(C)Oc1ccc(C(=O)Nc2ccc(N3CCN(C(=O)c4ccco4)CC3)cc2)cc1 | -7 | 1 | 0 | 4
Cc1ccc(NC(=O)CC2SC(=O)N(c3ccccc3)C2=O)cc1 (stereo not drawn) | 8 | 45* | 0 | -3
N#Cc1ccccc1COC(=O)CCC(=O)c1cccs1 | 10 | -6 | x | x
Cc1ccccc1NC(=O)Nc1cnccn1 | -13 | -4 | -1 | -2
CCOc1ccc(NC(=S)NC(=O)c2c(Br)cnn2C)c([N+](=O)[O-])c1 | 0 | 19 | 5 | -8
Cc1ccc(NC(=O)c2ccc3c(c2)OCCO3)cc1C | 1 | -4 | -3 | -4
Cc1cccc(NC(=O)CC2SC(=O)N(c3ccccc3)C2=O)c1 (stereo not drawn) | 5 | 31 | -15 | 7
N=C(N)SCP(=O)(c1ccccc1)c1ccccc1 | -10 | 38* | 6 | -5
CC(C)NC(=O)CN1CCN(C(c2ccnc3ccccc23)c2nnnn2-c2ccc3c(c2)OCCO3)CC1 (stereo not drawn) | 2 | x | x | x
CC(=O)Nc1ccc2c(=O)n(-c3ccccc3)sc2c1 | 9 | 26 | x | x
